According to the supplement of paper PMC6555819:

Legend:
Test in all cases: PBM binding z-score (relative to random genomic background probes); higher = stronger binding; sequences stand for … in GC…GCGATTGACAGCGTAGAATGAAGG
[1] = tested on: RARb homodimer (NR concentration 270 nM)
Outline: (§1)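 Antibodies against each partner of ligand-free nuclear receptor dimers (one per run) detected binding on custom Agilent 4×180K protein-binding microarrays after 1 h incubation. The double-stranded probes had 34-nt variable regions carrying direct-repeat seeds, single-nucleotide variants, half-site ablations and random human genomic background sequences. Binding z-scores, from regression-normalized fluorescence, use the random background probes as reference.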

[2] = tested on: RARg:RXRa (NR concentration 270 nM, RXRa partner concentration 90 nM)
Outline: as §1

[3] = tested on: RARg homodimer (NR concentration 270 nM)
Outline: as §1

[4] = tested on: RXRa DBDmut IVT, anti-RXR (DBD mutation: RXRa K156A/R161A, NR concentration 90 nM)
Outline: as §1

[5] = tested on: RXRa homodimer (NR concentration 180 nM)
Outline: as §1

[6] = tested on: THRa:RXRa (NR concentration 90 nM, RXRa partner concentration 90 nM)
Outline: as §1

[7] = tested on: THRa homodimer (NR concentration 90 nM)
Outline: as §1

[8] = tested on: VDR homodimer (NR concentration 270 nM)
Outline: as §1

| Sequence | PBM binding z-score [1] | PBM binding z-score [2] | PBM binding z-score [3] | PBM binding z-score [4] | PBM binding z-score [5] | PBM binding z-score [6] | PBM binding z-score [7] | PBM binding z-score [8] |
| --- | --- | --- | --- | --- | --- | --- | --- | --- |
| TCTTGTAGATCAGCAGGTTAAGATAGCTGGCCAA | -0.0544 | -0.0434 | -0.135 | 0.631 | 0.48 | 0.172 | -0.238 | -0.295 |
| CGAACTAGGTCAAGGACAGTGAATCTCCGCACGC | 3.01 | 3.95 | 4.49 | 1.42 | 2.57 | 3.25 | 2.14 | 0.847 |
| AGAATGAGGTTAAGATCAGGGGAACAGAATACAT | 1.37 | 2.14 | 1.59 | 1.58 | 2.52 | 2.8 | 1.34 | 0.727 |
| ACAGACAGGTGAGTGAGGGTAACTCAGCTGGACG | 0.68 | 0.525 | 0.533 | -0.362 | 0.572 | 1.63 | 0.184 | 0.0737 |
| GCTATTAGTTGAAAGTGCAACCGAATGATTCTCG | 0.667 | 0.42 | 0.38 | 1.14 | 0.575 | 0.147 | -0.293 | 0.388 |
| CGAACTAGGTCAGAAAAGGACAGTGAAGGATGAT | 2.62 | 2.78 | 3.84 | 0.166 | 0.978 | 3.91 | 0.0421 | -0.122 |
| ATCTCTAGGTAACCAAGTTCAGTTAATGCCGAAC | 1.74 | 1.09 | 1.12 | 1.33 | 0.444 | 1.97 | 1.43 | 3.19 |
| TTACCAAGGTGACAGGTCGTTGATGCACGCCTTG | 1.52 | 1.37 | 1.17 | 0.0135 | 1.61 | 2.19 | 1.19 | 0.797 |
| CTTCCAAGGTCAGCAGGTCAGTGAAAGCGACGTG | 5.26 | 6.14 | 6.94 | 2.24 | 5.48 | 3.83 | 2.79 | 1.68 |
| GCAGACAGGTGAACCGCAGGTAACTCAGGGTGGC | 0.366 | 1.37 | 0.342 | -0.635 | 1.54 | 1.76 | -0.376 | -0.237 |
| TCTATTAGTTGCTTAGGGCAACCGAAACAGCGGA | 0.716 | 0.433 | 0.547 | 1.23 | 0.549 | 0.996 | 0.379 | 0.236 |
| ACAGACCGGTGATGAAGGTAACTCAGGCTATCAT | -0.0627 | -0.0765 | 0.11 | -0.318 | -0.04 | 0.648 | -0.0295 | -0.605 |
| ACTTACGGGTCAACGTGGTTATAGCACGCGTATA | 3.03 | 5.25 | 5.16 | 2.08 | 6.28 | 2.64 | 0.124 | 1.18 |
| TCTTGTAGATCGAAGGTTAAGAAAGCCGAAGCCT | 0.0841 | 0.243 | -0.136 | 0.423 | 0.859 | 0.418 | -0.559 | -0.284 |
| TCTACTAGTTGATTAGGGCAACCGAAACAGCGGA | 0.379 | 0.164 | 0.225 | 0.346 | 0.0714 | 0.604 | -0.104 | -0.302 |
| CGTCCAAGGTCATAGGAGGTCAGTGATGACAGAT | 5.33 | 6.66 | 6.93 | 3.97 | 6.5 | 5.4 | 3.25 | 4.59 |
| CGTCCAGGGTCAGCAGGTCAGTGAAAGCGACGTG | 4.51 | 6.01 | 5.75 | 1.59 | 5.4 | 3.61 | 1.32 | 1.25 |
| CCGACTGGGGCAAGGCTACCATAACGCACAGCCA | 0.53 | 0.348 | 0.614 | -0.842 | 0.0101 | -0.203 | -0.4 | -0.136 |
| ATCTCTAGGTAAGACTCTGTTCAGTGAAGAACGC | 0.515 | -0.0818 | 0.134 | 0.365 | 0.0121 | 0.57 | 0.576 | -0.00157 |
| AGAACGAGGGCAATGAGTCGATAGCACGGGTGGC | 0.763 | 1.02 | 1.4 | 1.75 | 0.683 | 0.527 | -0.542 | 1.17 |
| AGAATGAGGGTACCAAAGATCAGGGAAACGCTTG | 0.0111 | 0.44 | 0.506 | 0.104 | 0.821 | 0.502 | -0.667 | -0.0915 |
| CGAACTAGGTCATCCAGTACAGTGAATACATTGA | 3.05 | 3.9 | 4.84 | 2.61 | 2.78 | 3.04 | 1.43 | 2.24 |
| TACCCTAGGTCAGATCGGGCCAGTATACGCTATA | 2.63 | 2.98 | 3.5 | 0.165 | 1.54 | 4.19 | 0.64 | 0.268 |
| ATCTCTAGGAAAAAGTTCAGTGAATCCCGAGGAT | 1.74 | 1.01 | 1.4 | 0.393 | 0.399 | 0.0597 | -0.127 | 1.42 |
| TGTCAAATTTCAAAGGTAACGTAAGTATCCACAC | 0.519 | 0.768 | 0.628 | -0.231 | 0.652 | 1.27 | -0.123 | -0.127 |
| CCGAGTAGGTTATGGGGTATTCAGGCAACGGTGA | 0.841 | 0.46 | 0.562 | 0.0146 | 0.873 | 0.963 | 1.05 | 0.274 |
| ACTATTATTTGAGACGAGGGCAACCGATAGGTTG | 1.51 | 0.808 | 0.929 | 1.03 | 0.916 | 1.12 | 1.07 | 1.75 |
| ACAGACAGGTGTTGAAGGTAACTCAGGCTATCAT | -0.0362 | -0.0194 | 0.114 | -0.19 | 0.0702 | 0.786 | 0.073 | -0.587 |
